According to PubChem BioAssay AID624300 (Southern Research Specialized Biocontainment Screening …, 2012):
Hit rate of the full screen: of about 2,400 compounds, about 360 (15%) were called active. These entries were drawn from the full list. Results with a measured potency or affinity are listed apart. A number with no mark means an inactive call.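 The calls were made as follows: active = viability falls under 70% at one or more tested concentrations, taken as toxicity; inactive = viability stays over 70% at every dose.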

Assay: viability loss in HeLa cells – cytotoxicity control for MgcRacGAP inhibitor project, dose response (AID 624300);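 also: 100% = median of untreated control wells on the same plate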
Conditions: CellTiter-Glo luminescence, 24 h; series mostly up to 100 µM; viability: at the top concentration

Structure (SMILES)	viability
Oc1ccc(-c2csc(Nc3cccnc3)n2)cc1	91%
Oc1ccc(-c2csc(Nc3ncccn3)n2)cc1	100%
C#CCOCCOCCOCCNc1nc(N2CCN(C(=O)[C@H](CCCCN)n3cc([C@@H](N)C(C)CC)nn3)CC2)nc(N2CCN(C(=O)[C@H](CCCCN)n3cc([C@@H](N)CC(C)C)nn3)CC2)n1 (stereo partly drawn)	101%
Cc1ccc(N2CC(C(=O)Nc3ccc(N(C)C)cc3)CC2=O)cc1C (stereo not drawn)	94.4%
O=C(O)c1ccc(S(=O)(=O)c2ccc3c(c2)C(=O)N(NC(=O)c2cccnc2)C3=O)cc1	102%
O=C(O)c1cccc2cccc(-c3c4ccc(=O)c(O)c-4oc4c(O)c(O)ccc34)c12	97.2%
Cc1cc(=O)oc2c(O)c(O)ccc12	87.6%
CC(C(=O)NCC(=O)Nc1ccc(F)c(F)c1F)N1CCN(c2ccc(O)cc2)CC1 (stereo not drawn)	107%
Cc1cc(C(=O)c2cnc(/N=C/N(C)C)s2)cc(C)c1O	94.2%
COc1cc(/C=N/NC(=O)C(=O)N2CCCC2)ccc1O	103%
Oc1ccc(Br)cc1C=Nc1ccc2[nH]ncc2c1	90.4%
Oc1ccccc1/C=N/n1c(-c2ccccc2)n[nH]c1=S	104%
O=[N+]([O-])c1cccc(/C=N/n2c(-c3cccnc3)n[nH]c2=S)c1	98.9%
CCN(c1ccccc1)S(=O)(=O)c1ccc(OC)c(NC(=O)CNCCc2ccccc2)c1	94.7%
CCOC(=O)CCNC(C)C1COc2ccccc2O1 (stereo not drawn)	102%
O=C(COC(=O)c1c2c(nc3ccccc13)/C(=C/c1ccco1)CC2)NC1CCCC1	89.1%
CC(C)c1ccc(NC(=O)CNCC(c2ccccc2)N(C)C)cc1 (stereo not drawn)	98.1%
COC(C(=O)N/N=C(\C)CC(=O)Nc1ccc(N(C)C)cc1)c1ccccc1 (stereo not drawn)	106%
COc1cc(N=Nc2c(C)n(C)n(-c3ccccc3)c2=O)ccc1N	95.7%
Oc1ccc(/C=N/N=C/c2ccc(O)cc2)cc1	102%

Structure (SMILES)	viability
COc1cccc(OC)c1OCCCCN1CCCC1	102%
Cc1cccn2c(NCc3ccc4c(c3)OCO4)c(-c3ccc(O)cc3)nc12	98.5%
C/C(CC(=O)Nc1ccc(N(C)C)cc1)=N\NC(=O)c1ccc([N+](=O)[O-])cc1Cl	103%
Cc1cc(/C=C(\C#N)C(=O)N2CCCCC2)cc(C)c1O	94.2%
COc1ccc(N2C(=O)CC(Nc3ccc(N4CCOCC4)cc3)C2=O)c(OC)c1 (stereo not drawn)	106%
CN1C=CC(=CC=C2C=CC(=O)C=C2)C=C1	93.8%
COc1cc(/C=C/C(=O)OC(C)C(=O)Nc2c(C)n(C)n(-c3ccccc3)c2=O)ccc1O (stereo not drawn)	99.9%
COc1cc(/C=N/NC(=O)c2nnn(-c3nonc3N)c2C(C)C)ccc1O	96.8%
CCN1CCN(CCOc2ccc(Br)cc2C)CC1	95.3%
COc1ccc(-c2cn[nH]c2-c2ccc(O)cc2O)cc1	101%
COc1ccccc1-c1cn[nH]c1-c1ccc(O)cc1O	104%
CN1CCN(Cc2coc3c(Cl)cc(Cl)cc3c2=O)CC1	101%
CN1C(=O)C2C(c3ccc(N(C)C)cc3)=NN(Cc3ccccc3)C2C1=O (stereo not drawn)	97%
CC(C(=O)Nc1ccc2c(c1)OCO2)N1CCN(C)CC1 (stereo not drawn)	101%
CCN(CC)CCCNCC(=O)Nc1cc(C)on1	105%
CCN(CC)CCn1c2ccccc2c(=O)c2c(O)ccc(O)c21	93%
COc1ccc(-n2c(=O)c3c4c(sc3n3c(=S)[nH]nc23)CCCC4)cc1	96.4%
c1cc2c(cc1CNc1ccc(N3CCOCC3)cc1)OCO2	99.3%
COc1cc(/C=N/n2c(C3CCCCC3)n[nH]c2=S)ccc1O	89.1%
CN1CCN(/N=C/c2nc(-c3ccc(Cl)cc3)n3ccccc23)CC1	98.7%

Structure (SMILES)	viability
Oc1ccc(N2CCN(C(c3cccs3)c3nnnn3CCc3ccccc3)CC2)cc1 (stereo not drawn)	107%
Cc1ccc(NC(=O)CCC(=O)N/N=C/c2ccc(O)cc2)cc1	102%
Cn1cccc1CC(=O)N/N=C/C=C/c1ccco1	102%
Cc1ccc(Nc2n[nH]c(=S)s2)c(C)c1	96.7%
O=C(CNC1CC1)Nc1cc(C(F)(F)F)ccc1Cl	90.3%
CCC1=NN2C(=N)/C(=C\c3ccc(SCc4ccco4)o3)C(=O)N=C2S1	97.1%
CCOc1cc(/C=N/NC(=O)c2ccccc2OCc2ccc(F)cc2)ccc1O	82.5%
O=C(COc1ccccc1[N+](=O)[O-])N/N=C/c1ccc(O)cc1	106%
O=C(N/N=C/c1ccc(O)c(O)c1)c1cccc(S(=O)(=O)N2CCCCC2)c1	91.9%
CCOC(=O)Nc1ccc(OC(=O)Oc2ccc(NC(=O)OCC)cc2)cc1	103%
CC(=O)Nc1ccc(OC(=O)c2cc3ccccc3oc2=O)cc1	112%
C=CCc1cc(C=Nc2ccc(N3CCOCC3)cc2)cc(OCC)c1O	103%
CCc1nnc(N/N=C/c2c(C)[nH]c3ccccc23)n1N	88.7%
CCN1CCN(C(C)C(=O)NC2CCCCC2)CC1 (stereo not drawn)	100%
C/C(=N/Nc1ccc(C(=O)O)cc1)c1ccc2c(c1)Nc1ccccc1S2	103%
C/C(=N\NC(=O)c1ccccc1F)c1ccc2c(c1)Nc1ccccc1S2	87.5%
N#CC1=C(S)N(c2ccccc2)C2(CCCCC2)NC1=O	96.7%
CC1(C)O[C@@H]2[C@H](O1)[C@@H](COS(=O)(=O)O)O[C@H]2n1c(=S)[nH]c2c(=O)[nH]c(N)nc21	97.4%
